“And” between values parts separate entries of the source, which are not always exact repeats. Identical values can stand only once. Results filed as inconclusive are left out. The source made the active and inactive calls. Unless noted, the call rests on the fitted dose curve; in most records, active means well fitted curve in the direction sought with a large enough effect; inconclusive means small, poorly fitted or top-dose-only effect, or another doubt; inactive means no such curve, though single readings can be large; an effect the other way counts as inactive or inconclusive.
Key:
[1] = molecular target: DNA repair nuclease/redox regulator APEX1 (Homo sapiens) (UniProt P27695); assay: qHTS Validation Assay for Inhibitors of the Human Apurinic/apyrimidinic Endonuclease 1 (APE1) (AID 1705;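 further: TAMRA fluorescence gain over two minutes as APE1 cuts a quenched THF abasic duplex; series mostly up to about 57 µM; on the % scale 0 is the no-effect control and ±100 the full control effect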)
Procedure, shortened: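 Substrate: 50 nM final fluorophore/quencher THF-abasic duplex. Enzyme preincubated with compounds 15 min, RT. Progress derived from fluorescence difference, third minus first kinetic read.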

[2] = Counterscreen for APE1 Inhibitors: Fluorescent Dye Displacement Validation Assay (AID 1707);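 further: plate controls were ThO with dsDNA and no compound for no effect and ThO without dsDNA for full effect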
Procedure, shortened: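 Loss of Thiazole Orange fluorescence marks promiscuous DNA binders. The dye (250 nM) is mixed with 50 nM abasic-site dsDNA in pH7.5 Tris buffer containing MgCl2, then compounds are added and emission is read once.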

[3] = qHTS for differential inhibitors of proliferation of Plasmodium falciparum line Dd2 (AID 1882); conditions: Potency: Plasmodium falciparum Dd2 proliferation inhibition;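 further: series mostly up to about 29 µM; compound exposure of 72 h on infected erythrocytes; plate controls were DMSO vehicle for no effect and 0.29 µM artemisinin for full effect; nearly all actives have a fitted effect of over 65% in size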
Procedure, shortened: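 RBC culture, 0.3% parasitemia / 2.5% Hct final; cpd added by pin tool in DMSO; 72 h, 37 C, 5% CO2; lysis buffer + SYBR Green I, o/n RT dark; FI 485/535; norm. to artemisinin 0.29 uM and DMSO.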

[4] = qHTS Assay for Modulators of Human Peripheral Myelin Protein 22 (PMP22) Expression/Activity (AID 1967; active means well fitted curve in the direction sought with a large enough effect in the signal ratio; the % refers to the signal ratio;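 further: 0% = untreated cells and 100% end not stated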)
Procedure, shortened: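 Engineered MSC80 cells, Pmp22-promoter green and EF-alpha red luciferase reporters; 24h compound treatment at 37 °C. Concentration-response fits on green, red and ratio signals, each overlap-corrected, with %Activity normalized to untreated wells.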

[5] = molecular target: Ferritin light chain (Equus caballus) (UniProt P02791); assay: qHTS Validation Assay for Identification of Novel General Anesthetics (AID 2323); further: series mostly up to about 77 µM; on the % scale 0 is the no-effect control and ±100 the full control effect
Procedure, shortened: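 Normalized fluorescence response, scaled between free 1-AMA and 1-AMA/apoferritin complex, fitted to a four-parameter Hill equation for concentration-effect values. Binding mix: 10 uM horse-spleen apoferritin, 50% saturated 1-AMA in PBS; read 380/535 nm after 10 min.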

[6] = molecular target: ATP-dependent DNA helicase Q1 (Homo sapiens) (UniProt P46063); assay: qHTS Validation Assay for Inhibitors of RecQ-Like Dna Helicase 1 (RECQ1) (AID 2353);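 further: plate controls were DMSO vehicle for no effect and enzyme-free control for full effect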
Procedure, shortened: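 RECQ1T1 50 nM; forked duplex (20 bp + 30-nt ss tails) 200 nM, ATP 2 mM final; pH 8.0, 2 mM MgCl2, 2.5 ug/ml poly(dI-dC); 15 min compound preincubation; discontinuous kinetic read over 2 h at RT.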

[7] = Validation screen for small molecules that induce DNA re-replication in MCF 10A normal breast cells (AID 463097); further: 0% is about no effect; nearly all actives have a fitted effect of over 60% in size
Procedure, shortened: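 Following 48 hr compound incubation (37 C, 5% CO2), MCF 10A cells receive Hoechst for 40 min at 37 C. Nuclei are then scanned (excitation 405 nm, emission 500-530 nm) for total fluorescence intensity.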

[8] = Quantitative high throughput screen for delayed death inhibitors of the malarial parasite plastid, 48 hour incubation (AID 488752); further: on the % scale 0 is the no-effect control and ±100 the full control effect; nearly all actives have a fitted effect of over 65% in size
Procedure, shortened: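 Luciferase-expressing P. falciparum in RBCs, 2% Hct, 0.1% parasitemia final; RPMI 1640 + 0.5% Albumax; 48 h, 37 C, 5% CO2; luminescence readout, signal drop = growth inhibition.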

[9] = molecular target: Transient receptor potential cation channel subfamily V member 1 (Homo sapiens) (UniProt Q8NER1); assay: HTS Assay for Compounds that Act as Enhancers of the Vanilloid Receptor 1 (AID 488979); further: 0% is about no effect
Procedure, shortened: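 Calcium influx kinetics via Fluo-8 (480/520 nm) in TRPV1-expressing cells, 2000/well cultured overnight at 35.5C. Compound-alone read 3 min (agonist phase), followed by EC20 capsaicin challenge for 2 min (enhancer phase).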

[10] = molecular target: Thyrotropin receptor (Homo sapiens) (UniProt P16473); assay: qHTS Assay for Antagonists of the Thyroid Stimulating Hormone Receptor (AID 488980); further: series mostly up to about 58 µM; 0% is about no effect
Procedure, shortened: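 Inhibition of TSH-stimulated cAMP accumulation was quantified by homogeneous time-resolved FRET in TSHR-transfected HEK293 cells. Agonist: TSH, 4 nM final (EC80).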

[11] = molecular target: Thyrotropin-releasing hormone receptor (Homo sapiens) (UniProt P34981); assay: qHTS for Small Molecule Agonists and Allosteric Enhancers of Human TRH Receptor: Validation Screen for Agonists (AID 493127;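 active means calcium activation more than 3 SD above the typical response in the agonist read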;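 further: intracellular calcium rise by fluo-8 fluorescence before TRH EC20 addition; 0% is about no effect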); conditions: TRH receptor agonist cell assay; at 2 µM; active compounds read high
Procedure, shortened: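 Read-out: intracellular calcium release measured kinetically by FDSS (fluo-8, ex 480/em 530 nm), 1 reading/s after a 10-cycle baseline. TRHR cells, 2000/well, cultured 18 h at 33.5C, dye-loaded at room temp. Compound-evoked positive calcium signal flags agonists.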

[12] = molecular target: Galactokinase (Homo sapiens) (UniProt P51570); assay: qHTS Validation Assay for Inhibitors of Human Galactokinase (GALK) (AID 493189); further: 0% is about no effect
Procedure, shortened: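 Enzyme activity is inferred from ATP consumption: human GALK phosphorylates galactose (100 uM) using 35 uM ATP for 1 h at room temperature, and luciferase-based Kinase-Glo Plus reports unconsumed ATP.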

[13] = Validation screen for small molecules that induce DNA re-replication in SW480 colon adenocarcinoma cells (AID 504364); further: 0% is about no effect
Procedure, shortened: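 Read-out: total Hoechst intensity of nuclei by fluorescence scanning imager; hits raise the fraction of nuclei with elevated DNA content. Cells received compound for 48 hr at 37 C before a 40 min stain.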

[14] = molecular target: Cytochrome P450 2C19 (Homo sapiens) (UniProt P33261); assay: qHTS Assay for Inhibitors and Substrates of Cytochrome P450 2C19 (AID 899); further: potency means the concentration at half of the fitted maximal effect; nearly all actives have a fitted effect of over 60% in size
Procedure, shortened: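 Reactions contain 5nM enzyme, 10uM Luciferin-H EGE (KM) and 50mM KPO4; compound preincubates 10 min at 37C, NADPH regeneration starts turnover for 60 min. Luminescence after detection reagent gives activity.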

[15] = molecular target: Cytochrome P450 2C9 (Homo sapiens) (UniProt P11712); assay: qHTS Assay for Inhibitors and Substrates of Cytochrome P450 2C9 (AID 883); further: on the % scale 0 is the no-effect control and ±100 the full control effect; nearly all actives have a fitted effect of over 60% in size
Procedure, shortened: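 Turnover of Luciferin-H (100uM, KM) by 10nM human CYP2C9 was measured over 60 min at 37C with NADPH regeneration; inhibitors and some substrates reduce luminescence. Data normalized to sulphaphenazole 57uM.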

[16] = molecular target: Cytochrome P450 2D6 (Homo sapiens) (UniProt P10635); assay: qHTS Assay for Inhibitors and Substrates of Cytochrome P450 2D6 (AID 891); further: potency means the concentration at half of the fitted maximal effect; nearly all actives have a fitted effect of over 60% in size
Procedure, shortened: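 Luminescent read-out of luciferin formed by 5 nM human CYP2D6 demethylating 30 uM Luciferin-ME EGE (Km level) over 60 min at room temperature after NADPH regeneration addition. Data normalized to full inhibition by 1.43 uM quinidine.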

[17] = NCATS anti-infectives library activity on HEK293 viability as a counter-qHTS vs the C. elegans viability qHTS (AID 1745854); further: on the % scale 0 is the no-effect control and ±100 the full control effect
Procedure, shortened: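 CellTiter-Glo luminescence, read on a CCD imager, scored viability of HEK293 cells after 24 hr compound exposure at 37C. Library tested in several concentrations, 1:5 steps, up to 41.7 uM; digitonin served as control.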

[18] = NCATS anti-infectives library activity on the primary C. elegans qHTS viability assay (AID 1745855; calls by dose curve)
Procedure, shortened: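 Titration-based screen in worms: eggs hatched overnight in M9, L1 larvae fed TOP10 capsules in S medium with compound, incubated 21 °C for 7 days; fluorescent objects gated by size and intensity at days 0, 3 and 7.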

[19] = SDT Cancer Cell Toxicity qHTS against the NCATS CANVASS Library (AID 1347365)
Procedure, shortened: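 Luminescent ATP read-out (CellTiterGlo) after 72 hr compound exposure of dog glioma SDT cells, 500 per well. Eleven-point titrations; bortezomib titration run alongside as control.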

[20] = G06 Cancer Cell Toxicity qHTS against the NCATS CANVASS Library (AID 1347368)
Procedure, shortened: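 ATP luminescence (CellTiterGlo) readout of cytotoxicity. Canine G06 glioma cells, 500/well, 72 hr incubation at 37C with compounds; bortezomib titration served as control.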

Sequence of Cytochrome P450 2D6 (Homo sapiens) (P10635 whole entry, looked up): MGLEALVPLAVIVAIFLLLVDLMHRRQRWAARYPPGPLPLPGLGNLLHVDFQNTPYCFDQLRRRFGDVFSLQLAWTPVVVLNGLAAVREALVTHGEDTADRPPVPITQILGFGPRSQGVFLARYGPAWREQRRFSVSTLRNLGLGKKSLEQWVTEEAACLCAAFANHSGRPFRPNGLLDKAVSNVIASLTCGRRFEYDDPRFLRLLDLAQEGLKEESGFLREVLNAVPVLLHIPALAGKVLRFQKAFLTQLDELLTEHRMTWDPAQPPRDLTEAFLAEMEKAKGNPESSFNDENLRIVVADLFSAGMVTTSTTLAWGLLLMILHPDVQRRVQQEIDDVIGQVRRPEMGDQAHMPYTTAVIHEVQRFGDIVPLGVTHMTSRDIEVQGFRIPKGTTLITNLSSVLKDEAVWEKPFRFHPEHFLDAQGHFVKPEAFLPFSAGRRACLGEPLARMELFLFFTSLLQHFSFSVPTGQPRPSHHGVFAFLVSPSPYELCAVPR
Sequence of Galactokinase (Homo sapiens) (P51570 whole entry, looked up): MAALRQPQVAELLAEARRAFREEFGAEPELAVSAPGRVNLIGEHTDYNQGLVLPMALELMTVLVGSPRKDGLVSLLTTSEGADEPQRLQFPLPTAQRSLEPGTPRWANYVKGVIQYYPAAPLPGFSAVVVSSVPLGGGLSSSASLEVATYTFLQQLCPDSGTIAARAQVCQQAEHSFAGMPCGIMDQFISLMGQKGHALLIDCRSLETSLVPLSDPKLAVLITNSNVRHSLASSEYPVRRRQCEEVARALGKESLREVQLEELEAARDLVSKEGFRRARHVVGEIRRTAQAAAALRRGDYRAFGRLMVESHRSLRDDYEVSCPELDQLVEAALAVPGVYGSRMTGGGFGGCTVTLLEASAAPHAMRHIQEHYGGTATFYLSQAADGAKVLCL
Sequence of Thyrotropin receptor (Homo sapiens) (P16473 whole entry, looked up): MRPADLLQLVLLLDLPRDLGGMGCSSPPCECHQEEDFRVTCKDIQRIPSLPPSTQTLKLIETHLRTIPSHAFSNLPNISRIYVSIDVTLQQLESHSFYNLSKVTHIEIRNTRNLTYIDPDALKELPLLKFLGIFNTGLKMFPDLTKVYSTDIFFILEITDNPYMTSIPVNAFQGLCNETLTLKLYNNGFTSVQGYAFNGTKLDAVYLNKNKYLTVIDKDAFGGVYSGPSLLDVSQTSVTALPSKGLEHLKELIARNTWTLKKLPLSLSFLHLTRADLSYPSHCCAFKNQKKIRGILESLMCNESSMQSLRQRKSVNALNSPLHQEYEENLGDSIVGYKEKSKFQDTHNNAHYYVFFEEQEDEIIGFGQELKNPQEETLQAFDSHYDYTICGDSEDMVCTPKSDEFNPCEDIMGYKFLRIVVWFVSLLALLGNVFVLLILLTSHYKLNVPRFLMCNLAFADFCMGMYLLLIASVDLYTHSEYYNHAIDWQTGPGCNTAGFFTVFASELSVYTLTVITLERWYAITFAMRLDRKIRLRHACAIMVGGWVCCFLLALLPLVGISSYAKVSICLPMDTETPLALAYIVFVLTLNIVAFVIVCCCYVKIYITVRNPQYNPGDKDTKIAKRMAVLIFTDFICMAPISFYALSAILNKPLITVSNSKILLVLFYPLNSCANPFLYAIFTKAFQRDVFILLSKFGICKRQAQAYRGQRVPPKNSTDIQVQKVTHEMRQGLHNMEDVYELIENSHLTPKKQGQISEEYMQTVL
Sequence of Cytochrome P450 2C19 (Homo sapiens) (P33261 whole entry, looked up): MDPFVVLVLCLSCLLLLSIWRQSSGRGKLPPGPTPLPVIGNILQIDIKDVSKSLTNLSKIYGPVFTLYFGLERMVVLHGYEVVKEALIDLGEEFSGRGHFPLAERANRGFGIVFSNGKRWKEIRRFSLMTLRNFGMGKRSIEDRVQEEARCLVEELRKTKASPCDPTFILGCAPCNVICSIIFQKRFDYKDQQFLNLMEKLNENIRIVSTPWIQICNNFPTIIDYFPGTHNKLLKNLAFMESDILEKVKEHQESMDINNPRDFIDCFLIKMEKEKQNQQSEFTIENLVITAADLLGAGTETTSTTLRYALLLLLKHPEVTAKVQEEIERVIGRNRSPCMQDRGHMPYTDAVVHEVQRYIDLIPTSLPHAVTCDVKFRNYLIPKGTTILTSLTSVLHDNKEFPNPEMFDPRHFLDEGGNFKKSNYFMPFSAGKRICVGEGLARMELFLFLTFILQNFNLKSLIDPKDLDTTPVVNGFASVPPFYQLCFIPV
Sequence of Cytochrome P450 2C9 (Homo sapiens) (P11712 whole entry, looked up): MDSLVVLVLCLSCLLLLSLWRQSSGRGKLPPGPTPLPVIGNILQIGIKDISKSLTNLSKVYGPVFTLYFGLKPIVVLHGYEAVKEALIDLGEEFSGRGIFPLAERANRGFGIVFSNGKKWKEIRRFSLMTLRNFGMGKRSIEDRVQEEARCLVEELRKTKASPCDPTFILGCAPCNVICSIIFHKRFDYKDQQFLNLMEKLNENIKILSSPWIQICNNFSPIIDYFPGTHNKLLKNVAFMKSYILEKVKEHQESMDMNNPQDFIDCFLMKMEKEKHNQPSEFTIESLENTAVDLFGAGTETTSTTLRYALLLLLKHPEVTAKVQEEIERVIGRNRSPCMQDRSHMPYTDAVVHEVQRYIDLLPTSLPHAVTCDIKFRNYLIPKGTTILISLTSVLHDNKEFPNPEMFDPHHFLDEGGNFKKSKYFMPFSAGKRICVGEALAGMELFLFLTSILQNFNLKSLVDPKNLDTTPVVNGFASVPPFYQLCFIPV
Sequence of DNA repair nuclease/redox regulator APEX1 (Homo sapiens) (P27695 whole entry, looked up): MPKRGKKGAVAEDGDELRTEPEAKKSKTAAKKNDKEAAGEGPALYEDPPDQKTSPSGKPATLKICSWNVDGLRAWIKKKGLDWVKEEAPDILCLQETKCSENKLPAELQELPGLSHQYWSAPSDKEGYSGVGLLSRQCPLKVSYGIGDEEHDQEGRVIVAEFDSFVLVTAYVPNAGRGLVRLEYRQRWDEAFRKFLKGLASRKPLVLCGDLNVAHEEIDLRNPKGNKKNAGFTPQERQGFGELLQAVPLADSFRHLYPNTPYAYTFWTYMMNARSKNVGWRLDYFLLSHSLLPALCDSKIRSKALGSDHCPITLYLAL
Sequence of Ferritin light chain (Equus caballus) (P02791 2-175 limits assumed): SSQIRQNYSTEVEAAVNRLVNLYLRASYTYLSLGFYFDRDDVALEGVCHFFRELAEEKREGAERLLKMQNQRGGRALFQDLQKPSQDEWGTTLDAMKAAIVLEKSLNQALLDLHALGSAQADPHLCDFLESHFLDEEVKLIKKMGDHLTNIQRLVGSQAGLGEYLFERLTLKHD
Sequence of Thyrotropin-releasing hormone receptor (Homo sapiens) (P34981 whole entry, looked up): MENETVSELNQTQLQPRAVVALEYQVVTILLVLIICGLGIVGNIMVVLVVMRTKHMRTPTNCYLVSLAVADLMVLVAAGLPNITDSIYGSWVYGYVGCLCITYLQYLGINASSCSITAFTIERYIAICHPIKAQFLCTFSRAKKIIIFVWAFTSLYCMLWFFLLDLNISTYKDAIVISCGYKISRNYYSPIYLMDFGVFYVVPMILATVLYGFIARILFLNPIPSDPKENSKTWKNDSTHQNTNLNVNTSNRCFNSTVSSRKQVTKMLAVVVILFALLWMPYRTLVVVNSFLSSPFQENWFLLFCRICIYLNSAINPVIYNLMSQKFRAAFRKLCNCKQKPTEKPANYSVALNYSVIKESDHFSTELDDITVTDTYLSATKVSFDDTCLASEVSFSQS
Sequence of ATP-dependent DNA helicase Q1 (Homo sapiens) (P46063 whole entry, looked up): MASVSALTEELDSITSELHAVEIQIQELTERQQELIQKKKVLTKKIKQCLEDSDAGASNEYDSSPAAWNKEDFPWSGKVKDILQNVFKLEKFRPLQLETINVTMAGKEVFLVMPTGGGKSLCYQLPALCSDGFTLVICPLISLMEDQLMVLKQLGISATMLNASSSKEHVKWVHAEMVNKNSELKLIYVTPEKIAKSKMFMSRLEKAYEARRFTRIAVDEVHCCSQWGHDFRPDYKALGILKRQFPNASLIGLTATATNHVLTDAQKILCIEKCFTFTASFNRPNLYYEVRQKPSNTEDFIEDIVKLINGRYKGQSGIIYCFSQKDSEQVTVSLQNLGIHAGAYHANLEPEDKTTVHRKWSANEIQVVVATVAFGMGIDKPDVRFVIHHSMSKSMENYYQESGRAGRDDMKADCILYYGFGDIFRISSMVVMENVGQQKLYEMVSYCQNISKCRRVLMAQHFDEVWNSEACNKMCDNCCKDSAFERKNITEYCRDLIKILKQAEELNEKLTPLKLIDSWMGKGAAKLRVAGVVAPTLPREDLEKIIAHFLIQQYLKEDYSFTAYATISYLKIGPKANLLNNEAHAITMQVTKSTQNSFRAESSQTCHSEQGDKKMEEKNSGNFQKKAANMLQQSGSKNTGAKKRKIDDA

CC(=O)OCC1=C(C(=O)[O-])N2C(=O)[C@@H](NC(=O)CCC[C@@H](N)C(=O)[O-])[C@H]2SC1.[Zn+2]
inactive: Potency [1] | Potency [2] | Potency [3] | outcome [4] | outcome [5] | Potency [6] | Potency [7] | Potency [8] | outcome [9] | outcome [10] | activation [11] 1.25% | outcome [12] | Potency [13]

c1cncc([C@@H]2CCCCN2)c1
active: Potency [14] 2000 nM

CN(C)Cc1c[nH]c2ccccc12
inactive: Potency [15] | Potency [17] | Potency [18]
active: Potency [16] 158 nM and 10 µM

NCCc1ccccc1
inactive: Potency [19] | Potency [20]

From PubChem BioAssay (NCATS)
